Experimental findings from PubChem BioAssay (NCATS) are described below.

The nature of experiment [1]: qHTS profiling for inhibitors of Plasmodium falciparum (DD2) proliferation (AID 743323). The conditions noted are these: lower = more inhibition; at 28.7 µM (top of the series). An outline of the steps: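 Parasite DNA quantified by SYBR Green fluorescence (ex 485, em 535 nm) after saponin/Triton lysis and overnight dark incubation. Cultures: 0.3% parasitemia, 2.5% hematocrit, 72 h, 37 C; data scaled between DMSO and 0.29 uM artemisinin.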

Experiment [2] in a line: qHTS profiling for inhibitors of Plasmodium falciparum (HB3) proliferation (AID 743324).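 Note: 100% = DMSO vehicle wells and 0% = artemisinin-treated control wells.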 The conditions noted are these: Plasmodium falciparum HB3 blood-stage proliferation; at 28.7 µM (top of the series). An outline of the steps:
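SYBR Green fluorescence (485 ex/535 em) of lysed cultures, incubated overnight at room temperature in the dark, quantifies parasite DNA. Infected erythrocytes at 0.3% parasitemia and 2.5% hematocrit were exposed 72 h; values normalized to DMSO and 0.29 uM artemisinin controls.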

Experiment [3] can be described thus: qHTS profiling of the MIPE4 collection as inhibitors of Plasmodium falciparum (3D7) proliferation (AID 743344).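 Note: scaled between DMSO vehicle wells and 0.29 µM artemisinin as full inhibition.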 The note with it: P. falciparum 3D7 in erythrocytes, SYBR Green DNA fluorescence, 72 h; at 28.5 µM (top of the series) unless noted. The essentials: (§1)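 Parasite DNA was quantified by SYBR Green I fluorescence (ex 485, em 535 nm) after overnight lysis in saponin/Triton buffer at room temperature. Cultures at 0.3% parasitemia and 2.5% hematocrit were first exposed to compound for 72 h at 37 C; signals were normalised to artemisinin (0.29 uM) and vehicle wells.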
On the technique in general: In qHTS, concentration-response curves come from the screen itself.

A short description of experiment [4]: qHTS profiling of the MIPE4 collection as inhibitors of Plasmodium falciparum (DD2) proliferation (AID 743345). The note with it: P. falciparum Dd2 in erythrocytes, SYBR Green DNA, 72 h; at 28.5 µM (top of the series) unless noted. The essentials:
as §1

Experiment [5] is described as follows: qHTS profiling of the MIPE4 collection as inhibitors of Plasmodium falciparum (DD2) proliferation (Rep 2) (AID 743346). The note with it: P. falciparum Dd2 in erythrocytes, SYBR Green DNA, 72 h; at 28.5 µM (top of the series) unless noted. An outline of the steps:
as §1

Experiment [6] can be described thus: High-throughput drug toxicity screening in the BPDCN cell line Gen2.2 (AID 1224824).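 Note: cells exposed to compounds for 48 h before reading.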 The note with it: Gen2.2 BPDCN cells; at 45.8 µM (top of the series) unless noted. An outline of the steps: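 Seed 500 exponentially growing Gen2.2 cells/well; add compounds by pin tool; incubate 48 h, 37 °C, 5% CO2; add CellTiter-Glo, 15 min RT; read luminescence. % activity vs DMSO (100%) and bortezomib (0%).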

Experiment [7] can be described thus: High-throughput drug toxicity screening in the BPDCN cell line Cal-1 (AID 1224825). The conditions noted are these: Cal-1 BPDCN cell viability, qHTS; at 45.8 µM (top of the series) unless noted. The essentials:
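Viability of the BPDCN line Cal-1 is measured as ATP-based luminescence (CellTiter-Glo) following 48 h incubation with compounds. Percent activity uses DMSO-treated wells as 100% and 9.2 uM bortezomib as 0%.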

Experiment [8] can be described thus: qHTS profiling of the MIPE4 collection as inhibitors of Plasmodium falciparum (HB3) proliferation (AID 743347).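 Note: plate controls were DMSO vehicle wells for no effect and artemisinin wells for full effect.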 The conditions noted are these: P. falciparum HB3 in erythrocytes, SYBR Green DNA, 72 h; at 28.5 µM (top of the series) unless noted. The essentials:
as §1

The nature of experiment [9]: qHTS profiling for inhibitors of Plasmodium falciparum (3D7) proliferation (AID 743322).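 Note: infected erythrocytes exposed to compound for 72 h before lysis; 100% = DMSO vehicle wells and 0% = 0.29 µM artemisinin.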 The conditions noted are these: P. falciparum 3D7 proliferation; at 28.7 µM (top of the series). An outline of the steps: as §1

`CC[C@@H]1C(=O)N(C)c2cnc(Nc3ccc(C(=O)NC4CCN(C)CC4)cc3OC)nc2N1C1CCCC1`: the activity, percent of control in [1] was determined as 0.0959%. Further, the remaining proliferation (% of control), lower = more inhibition in experiment [2] is -0.331%. In addition, in experiment [3], the parasite growth, % of DMSO control turned out to be 4.91%. In experiment [4], the parasite growth remaining, % of DMSO control (lower = more inhibition) amounted to 6.75%. Besides, the parasite growth, % of control (lower = inhibition) in [5] is 17.2%. For the same molecule, in experiment [6], the cell viability, % of control (lower = more cytotoxic) was 4.74%. Moreover, the viability (% of control) in [7] was 2.57%.
On to `Clc1ccc2ncc(-c3cccc(NC4CNC4)n3)n2c1`, for which the activity, percent of control in experiment [1] was 12%. The remaining proliferation (% of control), lower = more inhibition in [2] is 6.95%. For the same molecule, the parasite growth, % of DMSO control in experiment [3] is 10.6%. The parasite growth remaining, % of DMSO control (lower = more inhibition) in [4] came to 24.5%. The molecule further displayed a growth, % of control in [8] of 3.87%. Besides, the cell viability, % of control (lower = more cytotoxic) in experiment [6] was found to be 15.7%. The viability (% of control) in [7] is 4.56%.
`O=C(O)[C@H](Cc1c[nH]c2ccccc12)N1C(=O)c2ccccc2C1=O`: the activity, percent of control in experiment [1] is 104%. Besides, the remaining proliferation (% of control), lower = more inhibition in experiment [2] worked out at 85.6%. In addition, the parasite growth, % of DMSO control in [3] was 99.6% [at 57.5 µM]. Also, the parasite growth remaining, % of DMSO control (lower = more inhibition) in experiment [4] amounted to 98.7% [at 57.5 µM]. For the same molecule, the parasite growth, % of control (lower = inhibition) in experiment [5] was determined as 77% [at 57.5 µM]. The molecule also came in with a growth, % of control in experiment [8] of 106% [at 57.5 µM]. Moreover, in experiment [6], the cell viability, % of control (lower = more cytotoxic) is 151% [at 92.2 µM]. For the same molecule, the viability (% of control) in experiment [7] turned out to be 104% [at 92.2 µM].
For the molecule `CC(=O)Nc1sc2c(c1-c1nc3ccccc3s1)CNC2`, the activity, percent of control in experiment [1] is 96.7%. Also, in experiment [2], the remaining proliferation (% of control), lower = more inhibition amounted to 74.7%. In [3], the parasite growth, % of DMSO control was 20.4%. Besides, the parasite growth remaining, % of DMSO control (lower = more inhibition) in experiment [4] was found to be 15.4%. Further, in experiment [5], the parasite growth, % of control (lower = inhibition) came out at 24%. The cell viability, % of control (lower = more cytotoxic) in experiment [6] was determined as 8.36%. Moreover, the viability (% of control) in [7] came to 4.86%.
As for `C[C@]1(CO)CN(c2cc(C(=O)Nc3ccc4c(c3)-c3c(c(C(N)=O)nn3-c3ccc(F)cc3)CC4)c(Cl)cn2)C[C@@]1(C)CO`, in experiment [1], the activity, percent of control was determined as 56.4%. The parasite growth, % of DMSO control in experiment [3] worked out at 11.4%. Further, the parasite growth remaining, % of DMSO control (lower = more inhibition) in experiment [4] came out at 17.1%. In addition, the parasite growth, % of control (lower = inhibition) in [5] stood at 38.3%. In [8], this molecule had a growth, % of control of 9.48%. Besides, in experiment [6], the cell viability, % of control (lower = more cytotoxic) amounted to 27.2%. The viability (% of control) in experiment [7] worked out at 6.89%.
For the molecule `Cc1[nH]nc2ccc(-c3cncc(OC[C@@H](N)Cc4ccccc4)c3)cc12`, in experiment [1], the activity, percent of control worked out at 14.2%. For the same molecule, in experiment [2], the remaining proliferation (% of control), lower = more inhibition came to 17.9%. This molecule showed a parasite growth, % of DMSO control in experiment [3] of 19.3%. In experiment [4], this molecule returned a parasite growth remaining, % of DMSO control (lower = more inhibition) of 38%. The parasite growth, % of control (lower = inhibition) in [5] amounted to 20.4%. Besides, the cell viability, % of control (lower = more cytotoxic) in experiment [6] is 7.91%. Besides, the viability (% of control) in experiment [7] is 3.31%.
On to `CC(NCc1ccc2c(c1)nc(NC(=O)c1ccc(-c3cn[nH]c3)s1)n2CC(C)(C)O)C(C)(C)C` (configuration not stated), for which the activity, percent of control in [1] is -0.339%. In addition, in experiment [3], the parasite growth, % of DMSO control came to 5.17%. For the same molecule, the parasite growth remaining, % of DMSO control (lower = more inhibition) in [4] is 7.07%. Further, in [6], the cell viability, % of control (lower = more cytotoxic) stood at 2.71%. In addition, the viability (% of control) in experiment [7] worked out at 2.63%.
Regarding `Cc1ccc(C(=O)Nc2ccc(CN3CCN(C)CC3)c(C(F)(F)F)c2)cc1C#Cc1cnc2cccnn12`, in [9], the remaining parasite growth % (stronger effect = lower value) is -1.18%. Also, the activity, percent of control in experiment [1] is 0.143%. In addition, in experiment [3], the parasite growth, % of DMSO control was 6.07%. The molecule further returned a parasite growth remaining, % of DMSO control (lower = more inhibition) in experiment [4] of 7.34%. The growth, % of control in experiment [8] was found to be 8.37%. For the same molecule, the cell viability, % of control (lower = more cytotoxic) in [6] turned out to be 10.5%. In experiment [7], the viability (% of control) came to 3.63%.
As for `C1Cc2[nH]nc(-c3nn[nH]n3)c2C1`, the activity, percent of control in experiment [1] was determined as 98.8%. For the same molecule, in [3], the parasite growth, % of DMSO control turned out to be 96.6%. The parasite growth remaining, % of DMSO control (lower = more inhibition) in experiment [4] amounted to 93.2%. For the same molecule, in experiment [5], the parasite growth, % of control (lower = inhibition) stood at 178%. This molecule registered a growth, % of control in [8] of 108%. In experiment [6], the cell viability, % of control (lower = more cytotoxic) is 194%. Besides, in [7], the viability (% of control) stood at 98.5%.
On to `O=C(CCCCCCC(=O)Nc1ccc([C@H]2O[C@@H](CSc3nc(-c4ccccc4)c(-c4ccccc4)o3)C[C@@H](c3ccc(CO)cc3)O2)cc1)NO`, for which the parasite growth, % of DMSO control in experiment [3] came to 5.18%. Besides, in experiment [4], the parasite growth remaining, % of DMSO control (lower = more inhibition) was 6.85%. For the same molecule, the parasite growth, % of control (lower = inhibition) in experiment [5] came to 7.19%. Further, in experiment [8], the growth, % of control amounted to 6.35%. Also, the cell viability, % of control (lower = more cytotoxic) in experiment [6] came out at 9.13%. In addition, the viability (% of control) in experiment [7] was determined as 4.48%.
On to `Nc1ccn([C@@H]2CS[C@H](CO)O2)c(=O)n1`, for which the parasite growth, % of DMSO control in experiment [3] is 404% [at 57.5 µM]. This molecule showed a parasite growth remaining, % of DMSO control (lower = more inhibition) in experiment [4] of 100% [at 57.5 µM]. Moreover, the cell viability, % of control (lower = more cytotoxic) in [6] is 218% [at 92.2 µM]. For the same molecule, the viability (% of control) in [7] was found to be 11% [at 92.2 µM].
